Laboratory results published in the supplement of paper PMC10849652.
Targets with a hit are over-represented here; the source holds about 7,900 in all. About 0.6% of all pairs of compound and target were hits.

What was measured:
Test in all cases: log2 fold change, soluble protein after heating vs DMSO (PISA); higher = thermal stabilisation; K562 cells, 10 uM, 30 min; active = over 0.2 and 3.5 SD of the protein, either way, in both replicates (recomputed)
[1] = compound: COC1=CC=C(C=C1)CN2C=CC3=C2C=C(C=C3)C(=O)NO
In short: (§1)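 K562 cells at 2×10^6 cells/mL were treated for 30 min with 10 μM compound, and aliquots were heated for 3 min over 48°C-58°C before pooling. Extraction used PBS with 0.5% NP-40 at 4°C, and soluble protein was the supernatant after 21,000xg for 90 min, measured by TMTpro 16plex LC-MS/MS with channel sums equalised. Thermal stability values, relative to control samples and from duplicates, are log2 fold changes.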

filanesib = compound: CON(C)C(=O)N1N=C(c2cc(F)ccc2F)S[C@@]1(CCCN)c1ccccc1 [filanesib]
In short: as §1

zotarolimus = compound: CO[C@H]1C[C@@H]2CC[C@@H](C)[C@@](O)(O2)C(=O)C(=O)N2CCCC[C@H]2C(=O)O[C@H]([C@H](C)C[C@@H]2CC[C@H](n3cnnn3)[C@H](OC)C2)CC(=O)[C@H](C)/C=C(\C)[C@@H](O)[C@@H](OC)C(=O)[C@H](C)C[C@H](C)/C=C/C=C/C=C/1C [zotarolimus]
In short: as §1

idasanutlin = compound: COc1cc(C(=O)O)ccc1NC(=O)[C@@H]1N[C@@H](CC(C)(C)C)[C@](C#N)(c2ccc(Cl)cc2F)[C@H]1c1cccc(Cl)c1F [idasanutlin]
In short: as §1

alisertib = compound: COc1cc(Nc2ncc3c(n2)-c2ccc(Cl)cc2C(c2c(F)cccc2OC)=NC3)ccc1C(=O)O [alisertib]
In short: as §1

[2] = compound: COc1cc2nc(-c3cc(F)ccc3O)nc(N[C@@H]3CNC[C@H]3C(C)(C)O)c2cc1OC
In short: as §1

gefitinib = compound: COc1cc2ncnc(Nc3ccc(F)c(Cl)c3)c2cc1OCCCN1CCOCC1 [gefitinib]
In short: as §1

[3] = compound: COc1cccc2cc(-c3nc([C@H]4CC[C@H](C(=O)O)CC4)n4ncnc(N)c34)[nH]c12
In short: as §1

lapatinib = compound: CS(=O)(=O)CCNCc1ccc(-c2ccc3ncnc(Nc4ccc(OCc5cccc(F)c5)c(Cl)c4)c3c2)o1 [lapatinib]
In short: as §1

pictilisib = compound: CS(=O)(=O)N1CCN(Cc2cc3nc(-c4cccc5[nH]ncc45)nc(N4CCOCC4)c3s2)CC1 [pictilisib]
In short: as §1

Measured: log2 fold change

GBA2 (UniProt Q9HCG7)
inactive: [1] -0.064 | filanesib 0.117 | zotarolimus 0.087 | idasanutlin -0.042 | alisertib 0.067 | [2] 0.049 | gefitinib 0.084 | [3] -0.062 | lapatinib 0.011

GLYR1 (UniProt Q49A26)
Sequence of UniProt Q49A26 (Q49A26 whole entry, looked up): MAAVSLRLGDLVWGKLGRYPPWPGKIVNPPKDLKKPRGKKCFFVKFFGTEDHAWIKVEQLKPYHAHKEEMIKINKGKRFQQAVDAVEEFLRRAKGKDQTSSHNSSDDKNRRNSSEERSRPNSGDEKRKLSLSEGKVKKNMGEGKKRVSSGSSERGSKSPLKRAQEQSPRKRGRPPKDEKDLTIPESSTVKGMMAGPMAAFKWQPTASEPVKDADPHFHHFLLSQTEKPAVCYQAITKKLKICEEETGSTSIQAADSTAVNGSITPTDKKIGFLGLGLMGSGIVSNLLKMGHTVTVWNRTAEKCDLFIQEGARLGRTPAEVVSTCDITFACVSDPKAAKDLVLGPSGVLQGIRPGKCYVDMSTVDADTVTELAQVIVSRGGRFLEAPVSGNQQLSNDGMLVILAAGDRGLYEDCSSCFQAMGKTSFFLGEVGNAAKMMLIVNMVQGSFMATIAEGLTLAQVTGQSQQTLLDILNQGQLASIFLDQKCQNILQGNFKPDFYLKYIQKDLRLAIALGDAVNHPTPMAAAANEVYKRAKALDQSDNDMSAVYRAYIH
inactive: [1] -0.024 | filanesib 0.125 | zotarolimus -0.04 | idasanutlin 0 | alisertib 0.071 | [2] -0.092 | gefitinib 0.113 | [3] -0.07 | lapatinib 0.169 | pictilisib -0.228

IFITM3 (UniProt Q01628)
Sequence of UniProt Q01628 (Q01628 whole entry, looked up): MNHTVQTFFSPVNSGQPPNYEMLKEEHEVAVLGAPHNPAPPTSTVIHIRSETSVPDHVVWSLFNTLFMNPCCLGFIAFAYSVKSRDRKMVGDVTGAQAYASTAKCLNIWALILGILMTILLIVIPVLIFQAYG
inactive: [1] 0.055 | filanesib 0.008 | zotarolimus 0.007 | idasanutlin 0.07 | alisertib -0.121 | [2] -0.017 | gefitinib 0.09 | [3] 0.089 | lapatinib 0.004

GCDH (UniProt Q92947)
inactive: [1] 0.02 | filanesib -0.081 | zotarolimus 0.027 | idasanutlin -0.066 | alisertib -0.066 | [2] -0.011 | gefitinib 0.042 | [3] 0.016 | lapatinib -0.004 | pictilisib -0.02

GTF2A1 (UniProt P52655)
Sequence of UniProt P52655 (P52655 whole entry, looked up): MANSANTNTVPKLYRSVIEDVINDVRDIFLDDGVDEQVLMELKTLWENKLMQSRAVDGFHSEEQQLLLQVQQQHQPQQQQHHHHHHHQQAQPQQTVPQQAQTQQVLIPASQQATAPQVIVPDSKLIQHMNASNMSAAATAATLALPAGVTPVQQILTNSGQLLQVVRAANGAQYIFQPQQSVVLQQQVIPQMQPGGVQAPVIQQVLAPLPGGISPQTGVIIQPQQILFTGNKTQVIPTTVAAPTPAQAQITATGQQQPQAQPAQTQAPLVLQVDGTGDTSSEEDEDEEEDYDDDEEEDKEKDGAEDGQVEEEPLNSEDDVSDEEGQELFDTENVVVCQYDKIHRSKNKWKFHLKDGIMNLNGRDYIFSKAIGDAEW
inactive: [1] -0.102 | filanesib 0.031 | zotarolimus 0 | idasanutlin 0.012 | alisertib -0.126 | [2] -0.069 | gefitinib 0.111 | [3] 0.043 | lapatinib 0.006 | pictilisib 0.012

FMC1 (UniProt Q96HJ9)
Sequence of UniProt Q96HJ9 (Q96HJ9 whole entry, looked up): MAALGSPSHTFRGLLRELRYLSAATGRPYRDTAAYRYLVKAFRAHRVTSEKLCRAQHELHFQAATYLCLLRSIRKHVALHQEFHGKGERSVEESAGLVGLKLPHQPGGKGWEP
inactive: [1] 0.068 | filanesib -0.037 | zotarolimus -0.101 | idasanutlin -0.091 | alisertib -0.042 | [2] -0.008 | gefitinib 0.06 | [3] 0.023 | lapatinib -0.018 | pictilisib 0.024

GNS (UniProt P15586)
Sequence of UniProt P15586 (P15586 whole entry, looked up): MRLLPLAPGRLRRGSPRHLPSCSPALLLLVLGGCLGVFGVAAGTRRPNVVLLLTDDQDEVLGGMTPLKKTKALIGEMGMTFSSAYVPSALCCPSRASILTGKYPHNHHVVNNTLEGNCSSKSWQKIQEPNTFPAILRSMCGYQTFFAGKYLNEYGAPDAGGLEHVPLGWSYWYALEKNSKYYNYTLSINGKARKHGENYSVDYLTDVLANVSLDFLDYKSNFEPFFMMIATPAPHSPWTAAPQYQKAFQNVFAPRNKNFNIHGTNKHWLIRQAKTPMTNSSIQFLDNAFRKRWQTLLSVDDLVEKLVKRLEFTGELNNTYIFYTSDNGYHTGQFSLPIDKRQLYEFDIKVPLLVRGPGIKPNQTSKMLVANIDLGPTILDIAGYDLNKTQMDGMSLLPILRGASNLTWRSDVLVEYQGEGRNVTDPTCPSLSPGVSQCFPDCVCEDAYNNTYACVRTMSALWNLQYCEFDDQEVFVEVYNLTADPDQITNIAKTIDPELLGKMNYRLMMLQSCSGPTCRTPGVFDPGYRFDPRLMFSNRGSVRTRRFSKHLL
inactive: [1] -0.014 | filanesib -0.041 | zotarolimus -0.05 | idasanutlin -0.002 | alisertib -0.034 | [2] -0.011 | gefitinib 0.017 | [3] 0.039 | lapatinib -0.024 | pictilisib 0.014

GREB1 (UniProt Q4ZG55)
Sequence of UniProt Q4ZG55 (Q4ZG55 whole entry, looked up): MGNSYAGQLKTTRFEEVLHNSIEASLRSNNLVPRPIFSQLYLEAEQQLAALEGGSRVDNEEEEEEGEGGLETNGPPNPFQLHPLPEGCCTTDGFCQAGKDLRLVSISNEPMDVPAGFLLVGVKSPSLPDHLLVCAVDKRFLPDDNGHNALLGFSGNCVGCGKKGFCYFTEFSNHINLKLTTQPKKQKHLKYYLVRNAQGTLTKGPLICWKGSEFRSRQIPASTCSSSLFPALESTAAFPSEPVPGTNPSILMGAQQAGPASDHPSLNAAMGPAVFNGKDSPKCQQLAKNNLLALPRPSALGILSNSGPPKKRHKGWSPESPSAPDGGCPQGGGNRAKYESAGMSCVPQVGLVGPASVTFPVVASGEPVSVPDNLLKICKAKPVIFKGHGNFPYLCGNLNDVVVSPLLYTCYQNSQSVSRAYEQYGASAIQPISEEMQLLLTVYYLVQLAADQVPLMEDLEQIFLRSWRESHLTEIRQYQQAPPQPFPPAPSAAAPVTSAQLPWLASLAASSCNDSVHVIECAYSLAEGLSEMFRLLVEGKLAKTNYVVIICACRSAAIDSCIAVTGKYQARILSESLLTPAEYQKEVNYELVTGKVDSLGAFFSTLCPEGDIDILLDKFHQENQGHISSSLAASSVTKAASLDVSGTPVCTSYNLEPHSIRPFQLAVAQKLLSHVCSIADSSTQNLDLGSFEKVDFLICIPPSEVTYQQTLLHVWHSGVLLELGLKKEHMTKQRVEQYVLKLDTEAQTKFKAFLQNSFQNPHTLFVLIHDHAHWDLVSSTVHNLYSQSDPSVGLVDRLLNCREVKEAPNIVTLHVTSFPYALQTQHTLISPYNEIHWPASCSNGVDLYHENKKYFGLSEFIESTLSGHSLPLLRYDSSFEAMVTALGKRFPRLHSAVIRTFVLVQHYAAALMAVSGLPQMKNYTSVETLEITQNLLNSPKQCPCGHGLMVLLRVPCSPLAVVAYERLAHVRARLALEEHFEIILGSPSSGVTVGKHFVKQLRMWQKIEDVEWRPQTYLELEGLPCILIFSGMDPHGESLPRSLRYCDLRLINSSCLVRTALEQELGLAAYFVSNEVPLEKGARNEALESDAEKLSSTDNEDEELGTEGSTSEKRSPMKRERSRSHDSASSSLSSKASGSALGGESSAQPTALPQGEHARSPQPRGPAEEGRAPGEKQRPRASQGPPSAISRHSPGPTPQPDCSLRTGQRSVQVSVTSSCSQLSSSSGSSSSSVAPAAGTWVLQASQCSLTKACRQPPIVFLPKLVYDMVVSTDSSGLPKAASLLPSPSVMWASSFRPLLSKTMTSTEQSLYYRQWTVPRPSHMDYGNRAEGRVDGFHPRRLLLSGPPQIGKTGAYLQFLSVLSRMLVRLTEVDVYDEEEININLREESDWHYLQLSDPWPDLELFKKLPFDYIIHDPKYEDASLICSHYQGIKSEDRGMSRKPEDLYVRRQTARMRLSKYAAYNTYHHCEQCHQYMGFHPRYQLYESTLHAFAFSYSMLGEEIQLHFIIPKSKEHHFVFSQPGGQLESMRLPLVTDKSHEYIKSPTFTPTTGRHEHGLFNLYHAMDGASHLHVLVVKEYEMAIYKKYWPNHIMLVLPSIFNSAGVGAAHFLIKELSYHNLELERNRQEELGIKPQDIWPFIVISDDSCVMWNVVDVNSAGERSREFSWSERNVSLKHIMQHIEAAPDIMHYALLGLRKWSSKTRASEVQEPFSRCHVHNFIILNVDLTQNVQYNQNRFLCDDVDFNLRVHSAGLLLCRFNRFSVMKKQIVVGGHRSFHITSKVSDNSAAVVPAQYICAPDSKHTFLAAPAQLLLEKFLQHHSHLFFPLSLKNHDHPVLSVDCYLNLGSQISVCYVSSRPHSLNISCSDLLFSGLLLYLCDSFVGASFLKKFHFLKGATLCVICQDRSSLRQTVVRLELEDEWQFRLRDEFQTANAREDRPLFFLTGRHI
inactive: [1] 0.448 | filanesib 0.074 | zotarolimus 0.07 | idasanutlin -0.023

FHOD1 (UniProt Q9Y613)
inactive: [1] -0.044 | filanesib 0.084 | zotarolimus 0.095 | idasanutlin 0.127 | alisertib -0.161 | [2] 0.186 | gefitinib -0.005 | [3] -0.253 | lapatinib 0.014 | pictilisib 0.01

GLS (UniProt O94925)
Sequence of UniProt O94925 (O94925 whole entry, looked up): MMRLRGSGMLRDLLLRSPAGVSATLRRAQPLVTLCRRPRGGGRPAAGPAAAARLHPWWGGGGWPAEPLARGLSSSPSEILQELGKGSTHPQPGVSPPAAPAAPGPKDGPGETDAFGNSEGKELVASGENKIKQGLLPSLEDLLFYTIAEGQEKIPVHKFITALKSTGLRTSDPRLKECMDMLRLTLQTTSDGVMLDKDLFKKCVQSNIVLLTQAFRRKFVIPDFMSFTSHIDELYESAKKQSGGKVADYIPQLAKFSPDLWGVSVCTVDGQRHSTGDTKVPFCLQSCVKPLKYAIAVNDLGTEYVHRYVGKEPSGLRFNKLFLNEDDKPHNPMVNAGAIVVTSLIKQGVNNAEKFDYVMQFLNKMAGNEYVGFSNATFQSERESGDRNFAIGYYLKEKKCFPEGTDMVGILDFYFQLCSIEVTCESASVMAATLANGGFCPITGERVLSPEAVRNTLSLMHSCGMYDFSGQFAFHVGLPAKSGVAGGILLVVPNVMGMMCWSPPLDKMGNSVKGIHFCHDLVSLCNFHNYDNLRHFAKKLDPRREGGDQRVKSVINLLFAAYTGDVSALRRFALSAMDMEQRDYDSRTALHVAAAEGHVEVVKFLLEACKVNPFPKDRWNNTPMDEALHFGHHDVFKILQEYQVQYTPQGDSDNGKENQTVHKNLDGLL
inactive: [1] 0.009 | filanesib 0.029 | zotarolimus 0.027 | idasanutlin -0.192 | alisertib 0.143 | [2] 0.22 | gefitinib 0.033 | [3] -0.009 | lapatinib -0.052 | pictilisib 0.049

GSK3A (UniProt P49840)
inactive: [1] -0.028 | filanesib -0.087 | zotarolimus -0.029 | idasanutlin -0.107 | alisertib 0.051 | [2] 0.088 | gefitinib -0.008 | [3] 0.045 | lapatinib -0.016 | pictilisib 0.188

IGF2 isoform 3 (UniProt P01344)
Sequence of UniProt P01344 (P01344 whole entry, looked up): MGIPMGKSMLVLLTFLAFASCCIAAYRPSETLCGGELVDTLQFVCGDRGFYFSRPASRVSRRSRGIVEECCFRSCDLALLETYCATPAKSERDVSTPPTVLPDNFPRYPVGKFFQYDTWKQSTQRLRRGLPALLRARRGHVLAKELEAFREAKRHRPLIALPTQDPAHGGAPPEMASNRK
inactive: [1] 0.041

GDE1 (UniProt Q9NZC3)
Sequence of UniProt Q9NZC3 (Q9NZC3 whole entry, looked up): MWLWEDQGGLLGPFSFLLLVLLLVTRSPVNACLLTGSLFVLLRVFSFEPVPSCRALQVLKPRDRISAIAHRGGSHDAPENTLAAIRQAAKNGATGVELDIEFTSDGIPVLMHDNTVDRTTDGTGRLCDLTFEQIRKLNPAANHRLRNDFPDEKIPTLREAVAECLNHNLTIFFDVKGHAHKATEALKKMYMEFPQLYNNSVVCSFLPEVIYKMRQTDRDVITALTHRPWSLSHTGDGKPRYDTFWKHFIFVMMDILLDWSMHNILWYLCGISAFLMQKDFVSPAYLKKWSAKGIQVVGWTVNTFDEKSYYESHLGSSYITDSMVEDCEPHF
inactive: [1] 0.046 | filanesib -0.102 | zotarolimus 0.043 | idasanutlin -0.064 | alisertib -0.176 | [2] 0.012 | gefitinib 0.008 | [3] 0.01 | lapatinib -0.011

GALK1 isoform 2 (UniProt P51570)
inactive: [1] -0.023 | filanesib -0.201 | zotarolimus 0.012 | idasanutlin -0.106 | alisertib -0.125 | [2] -0.049 | gefitinib -0.005 | [3] 0.036 | lapatinib 0.147 | pictilisib -0.05

GABARAPL1 isoform 2 (UniProt Q9H0R8)
Sequence of UniProt Q9H0R8 (Q9H0R8 whole entry, looked up): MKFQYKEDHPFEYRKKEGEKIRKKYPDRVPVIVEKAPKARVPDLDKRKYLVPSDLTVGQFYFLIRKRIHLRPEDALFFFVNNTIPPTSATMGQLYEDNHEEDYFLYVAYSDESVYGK
inactive: [1] 0.053 | filanesib -0.054 | zotarolimus 0.024 | idasanutlin -0.112 | alisertib 0.024 | [2] 0.007 | gefitinib 0.021 | [3] -0.01 | lapatinib -0.026 | pictilisib 0.115
